According to PubChem BioAssay AID1259336 (Sattelle Laboratory, UCL Respiratory, Division of Medicine, …, 2017):
Active and inactive are the calls of the source. Rule as the data show it: active = log2 fold change growth below about -1.8; inactive = the rest.

Test: C. elegans growth inhibition, whole organism, log2 fold change (AID 1259336);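 also: growth scored by imaging after five days at 20 °C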
Details: anthelmintic screen, hits give low values

SMILES | log2 fold change growth
COC(=O)c1ccc(F)cc1NS(=O)(=O)c1cccc(-c2cnn(Cc3ccccc3)c2)c1 | -0.413 (inactive)
Cn1c(=O)c2c(S(C)(=O)=O)snc2n(C)c1=O | 0.155 (inactive)
CNc1cc(C)nc([C@@H]2CN(C(=O)c3n[nH]c4ccccc34)CCO2)c1 | 0.0798 (inactive)
O=C(NCCc1c[nH]c2ccccc12)c1cc2ccccc2oc1=O | 0.481 (inactive)
Cc1[nH]n2c(=O)c3c(nc2c1-c1ccc(Cl)cc1)CCCC3 | -0.182 (inactive)
COc1ccc(O[C@@H](C)C(=O)Nc2ccc(Cl)cc2C)cc1 | 0.539 (inactive)
COc1ccc(-c2cnc3ccc(NCc4ccc(S(N)(=O)=O)cc4)nn23)cn1 | 0.21 (inactive)
Cn1ccnc1CNCCS(=O)(=O)c1cccc(Nc2ccc(-c3cccc(F)c3)cn2)c1 | 0.155 (inactive)
CN1CCN(c2nccc3[nH]c(-c4cccc(F)c4)cc23)CC1 | -0.0356 (inactive)
CCOc1ccc2cc(-c3nn(CC4CCN(C)CC4)c4ncnc(N)c34)ccc2c1 | 0.151 (inactive)
c1ccc(Oc2ccc(-c3cc(CN4CCOCC4)[nH]n3)cc2)cc1 | 0.284 (inactive)
CC(=O)NC[C@H]1CN(c2ccc(N3CCSCC3)c(F)c2)C(=O)O1 | 0.00512 (inactive)
Nc1ccc2ncnc(Nc3ccc(OCc4cccc(F)c4)c(Cl)c3)c2c1 | -0.0667 (inactive)
CC(=O)NC[C@H]1CN(c2ccc(-c3ccc(CNCc4cn[nH]n4)cc3)c(F)c2)C(=O)O1 | 0.387 (inactive)
Cc1cc(Nc2ccncc2)n2nc(C)c(-c3ccccc3Cl)c2n1 | -0.496 (inactive)
COc1cc(OC)cc(C(=O)NC[C@H]2Cc3cc(Cl)cc(-c4ccncc4)c3O2)c1 | -1.17 (inactive)
O=C(Nc1nnc(-c2ccc(Cl)s2)o1)c1ccc(Cl)s1 | 0.518 (inactive)
c1ccc(Oc2ccc(-c3cc(N4CCNCC4)n[nH]3)cc2)cc1 | 0.489 (inactive)
C[C@]1(COc2ccc(N3CCC(Oc4ccc(OC(F)(F)F)cc4)CC3)cc2)Cn2cc([N+](=O)[O-])nc2O1 | 0.162 (inactive)
Cc1ccc2nc(Cl)c(CNCc3cccs3)cc2c1 | -0.121 (inactive)
O=C(Nc1cnc2ccccc2c1)c1cccc(-n2cnnn2)c1 | 0.489 (inactive)
O=C(N[C@H]1CCN(c2ccnc3ccccc23)C1)c1cccc(C(F)(F)F)c1 | 0.541 (inactive)
CC1=NN(c2nc3ccccc3s2)C(=O)[C@H]1Cc1cccc2ccccc12 | -0.647 (inactive)
FC(F)(F)c1nnc2ccc(Cl)nn12 | -0.128 (inactive)
